Reference: PubChem BioAssay (NCI)
This is part of a sample that, as a whole, favours compounds with a hit. Of some 83,000 tested, about 20% had one in any assay.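 96-well plates, one dose, 48 hours. Percent growth reported; active if below 10.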 Calls of active or inactive are those of the source.

Legend:
Assay in all cases: NCI-60 one-dose screen, 48 h (100 = growth as untreated, 0 = no growth, -100 = all killed)
Details in all cases: 10 µM unless noted
[1] = system: SR leukemia
[2] = system: RPMI-8226 leukemia
[3] = system: OVCAR-8 ovarian
[4] = system: OVCAR-5 ovarian
[5] = system: OVCAR-4 ovarian
[6] = system: SK-OV-3 ovarian
[7] = system: IGROV1 ovarian
[8] = system: OVCAR-3 ovarian
[9] = system: HS 578T breast
[10] = system: NCI/ADR-RES ovarian

Measured: growth

CCCCC[C@@H]1C/C=C(\C)[C@@H](O)C(C)(C)C(=O)[C@@H](C)/C=C(\C)[C@@H]2C[C@H](O)C[C@](O)(CC(=O)O1)O2
inactive: [1] 17.1% | [3] 42.3% | [4] 78% | [5] 27.7% | [6] 78.6% | [7] 58.5% | [8] 35.6% | [9] 47.7% | [10] 19.7%
active: [2] 8.23%

CNS(=O)(=O)N1CCc2c(Br)c3c(c(OC)c2C1CCc1ccccc1)OCO3 (stereo not given)
inactive: [6] 16.2%
active: [1] 4.75% | [2] 2.66% | [3] 9.92% | [4] -40% | [5] -2.26% | [7] -6.68% | [8] -48.8% | [9] -22.4% | [10] -10.9%

Cc1cc(Cl)ccc1NC(=O)Nc1ccc(-c2ccc3c(c2)NC(=O)/C3=C\c2ccc[nH]2)cc1
inactive: [1] 69.3% | [2] 100% | [3] 104% | [4] 108% | [5] 84.7% | [6] 125% | [7] 96.2% | [8] 119% | [9] 102% | [10] 104%

O=C(Cc1c(-c2cccc([N+](=O)[O-])c2)n(-c2ncnc3c2c(-c2ccccc2)c(-c2ccccc2)n3Cc2ccccc2)[nH]c1=O)c1ccc(Cl)c(Cl)c1
inactive: [1] 59.8% | [2] 12.6% | [3] 34.3% | [4] 66.8% | [5] 31.6% | [6] 72.2% | [7] 33.8% | [8] 46.5% | [9] 20.2% | [10] 51.6%

N#Cc1cc(-c2ccc3ncnc(N4CCc5cc(F)c(Cl)cc54)c3c2)cnc1N
active: [1] -25.7% | [7] -16.2% | [9] -7.07%
inactive: [2] 28.2% | [3] 44.3% | [4] 55.2% | [5] 29.5% | [6] 64.3% | [8] 16.6% | [10] 47.2%

Cc1[nH]nc2ccc3nc(-c4cnn(CCO)c4)c4c(c3c12)CCCC4
inactive: [1] 13.8% | [2] 33.8% | [3] 48.7% | [4] 90.4% | [5] 63.1% | [7] 44.5% | [8] 90.2% | [10] 73.5%
active: [6] 9.64% | [9] -2.52%

Cc1cccc(/C=C/c2ccc(NC(=S)NCCCCN(C)C)cc2)c1
active: [1] -17.4% | [2] -26.1% | [3] -62.3% | [4] -94.2% | [5] -93.7% | [6] -65.9% | [7] -91% | [8] -55.4% | [9] -54% | [10] -95.1%

Cc1ccc(C(=O)Nc2ccc(-n3ccnc3)c(C(F)(F)F)c2)cc1C#Cc1cnc2cccnn12
active: [2] -4.27% | [9] -7.38%
inactive: [1] 13.8% | [3] 18.6% | [4] 39.8% | [5] 13.6% | [6] 48% | [7] 20% | [8] 45.4% | [10] 24.7%

O=C(NN1C(=O)/C(=C/C=C/c2ccc([N+](=O)[O-])o2)SC1=S)c1ccncc1
active: [1] -24.7% | [2] -28.4% | [3] -37.2% | [4] -98.9% | [5] -97.6% | [6] -99% | [7] -94.9% | [8] -100% | [9] -11% | [10] -4.3%

O=C1Nc2cc(-c3ccc(NS(=O)(=O)c4ccc([N+](=O)[O-])cc4)cc3)ccc2/C1=C/c1ccc[nH]1
active: [3] 7.53% | [5] 6.68% | [6] -16.9% | [8] -29.4%
inactive: [1] 12.9% | [2] 13.5% | [4] 27.5% | [7] 39.2% | [9] 41.6% | [10] 24.4%

CCc1ccccc1-c1nc(CN[C@@H]2C[C@@H]3C[C@H]([C@H]2C)C3(C)C)c(C)o1
active: [1] -15.6% | [2] -13.9% | [3] -66.4% | [4] -87.4% | [5] -42.9% | [6] -79.8% | [7] -85% | [8] -61.6% | [9] -43.4% | [10] -78.4%

Cc1ccc(Cl)cc1NC(=O)Nc1nc2ccc([N+](=O)[O-])cc2s1
active: [1] 1.31% | [2] -18.7% | [3] 1.61% | [4] 2.15% | [5] 7.05% | [6] -28.6% | [7] 8.2% | [8] 2.64% | [9] -13.9% | [10] -17.1%

COc1ccc(-c2cc(C)nc3[nH]c(=O)sc23)cc1
inactive: [1] 75.5% | [2] 69.4% | [3] 63.5% | [4] 80.4% | [6] 55.9% | [7] 62.5% | [8] 67.1% | [9] 48.2% | [10] 62.4%
active: [5] 2.45%

COc1ccc(-n2c(NC(=O)N3CCN(C)CC3)c(C#N)c3ccccc32)cc1
inactive: [1] 31.5% | [2] 41.6% | [3] 66.8% | [4] 55.1% | [5] 43.3% | [6] 55% | [7] 34.2% | [8] 42.6% | [9] 27.3% | [10] 59.5%

COc1cc(/C=C/C(=O)c2ccc(S(=O)(=O)NCCNc3nc(N(C)C)nc(N4CCOCC4)n3)cc2)cc(OC)c1OC
active: [1] -28.2% | [2] -14.5% | [3] -49.5% | [4] -33.1% | [5] 8.16% | [7] -55% | [8] -42.2% | [10] -39.1%
inactive: [6] 60.3% | [9] 19.9%

COC(=O)c1c(C(=O)OC)c2c3ccccc3c3ccccc3n2c1C(=O)C(C)(C)C
active: [1] -17.3%
inactive: [2] 47.2% | [3] 90.5% | [4] 97.9% | [5] 57.6% | [6] 122% | [7] 96.3% | [8] 112% | [9] 69.4% | [10] 83.3%

Cc1cn(-c2cc(NC(=O)c3ccc(C)c(-n4cc(-c5cnc6cccnn56)nn4)c3)cc(C(F)(F)F)c2)cn1
inactive: [1] 23.2% | [2] 53.9% | [3] 92.4% | [4] 58.3% | [5] 100% | [6] 124% | [7] 88.7% | [8] 124% | [9] 108% | [10] 94.5%

COc1cc(C2CC(c3ccc(C(F)(F)F)cc3)=Nc3c(N)nc(N)nc3N2)ccc1Oc1nc(Nc2ccc(F)cc2)nc(N(C)C)n1 (stereo not given)
active: [1] -25.2%
inactive: [2] 24.3% | [3] 46.9% | [4] 89.1% | [5] 37.1% | [6] 90.8% | [7] 39.8% | [8] 76.1% | [9] 48.9% | [10] 37%

COc1ccc2c(c1)C(Sc1ccc(Br)cc1)c1c(nc(N)c(C#N)c1N)O2 (stereo not given)
inactive: [1] 46.5% | [2] 87.1% | [3] 87% | [4] 113% | [5] 92.4% | [6] 98.1% | [7] 59.1% | [8] 114% | [9] 88.8% | [10] 86.5%

C=CC(=O)N1CCN(c2ccc3nc4c(nc3c2C(F)(F)F)C(=O)c2ncccc2C4=O)CC1
active: [2] -20.2% | [3] -9.34% | [4] 2.97% | [5] -96.4% | [7] -42.6% | [8] -15.3%
inactive: [1] 33.2% | [6] 91.1% | [9] 75.8% | [10] 47.5%

CCCCNc1ccc2c3c(cccc13)C(=O)N(NCC(O)COc1ccc3c(C)cc(=O)oc3c1)C2=O (stereo not given)
inactive: [1] 70.2% | [2] 69.3% | [3] 91.2% | [4] 106% | [5] 74.6% | [6] 99.4% | [7] 78.9% | [8] 87.8% | [9] 80.7% | [10] 85.8%

c1n[nH]cc1-c1nc2ccc3[nH]ncc3c2c2c1CC1(CCOCC1)CC2
inactive: [2] 49.8% | [3] 35.4% | [4] 87.7% | [5] 70.2% | [7] 61.2% | [8] 52.5% | [10] 96.5%
active: [1] 2.94% | [6] -0.483% | [9] 5.29%

COc1ccccc1/C=C/c1cccc(NC(=S)NCCCCN(C)C)c1
active: [1] -30.5% | [2] -6.58% | [3] -58.5% | [4] -92.3% | [5] -79.7% | [6] -72.9% | [7] -82.4% | [8] -48.8% | [9] -24.2% | [10] -62.6%

N#CCc1nnc(NC(=O)c2ccc(-n3c(=O)[nH]c4ccccc4c3=O)cc2)s1
inactive: [1] 93.4% | [2] 111% | [3] 100% | [4] 96.7% | [5] 106% | [6] 106% | [7] 105% | [8] 104% | [9] 87.9% | [10] 104%
